This note sets out measurements from PubChem BioAssay (NCATS).

Inconclusive results are not listed. Calls of active or inactive are those of the source. The call rests on the fitted dose curve; tested in HEK293 reporter line.
On the % scale 0 is the no-effect control and ±100 the full control effect.

The experiment in a line: qHTS for Inhibitors of the Functional Ribonucleoprotein Complex (vRNP) of Lassa (LASV) Arenavirus: LASV Primary Screen - GLuc reporter signal (AID 1347082). Further: nearly all actives have a fitted effect of over 60% in size. The conditions noted are these: LASV minigenome vRNP, Gaussia luciferase reporter; series mostly up to 57.5 µM; activity change, negative = inhibition: at the top concentration.
Regarding `COc1cc(C(=O)O[C@@H]2CC3CC[C@]2(C)C3(C)C)ccc1O`, the “activity change, negative = inhibition” value was 3.31% (inactive). Consider `CCCCCCCCCCCCCC`, for which the “activity change, negative = inhibition” value was -16.3% [at 115 µM] (inactive). In the case of `C=C1C2C[C@H](O)C(C)(C)[C@@]2(O)[C@H](O)C[C@]23C[C@@](C)(O)[C@H](CC[C@H]12)[C@H]3O` (stereo not given in full), the “activity change, negative = inhibition” value is 7.67% (inactive). Regarding `ClC1=C(Cl)[C@]2(Cl)[C@@H]3[C@@H](Cl)[C@H]4O[C@H]4[C@@H]3C1(Cl)C2(Cl)Cl`, the “activity change, negative = inhibition” value is -9.31% (inactive). Under `COC(=O)c1ccc(OC)cc1` stands 1.12% [at 115 µM] (inactive); under `CCC(=O)O[C@]1(C(=O)CO)CC[C@H]2[C@@H]3CCC4=CC(=O)CC[C@]4(C)[C@@H]3CC[C@@]21C`, -0.618% (inactive); under `CC(=O)OCC(=O)[C@@]1(O)CC[C@H]2[C@@H]3CCC4=CC(=O)CC[C@]4(C)[C@@H]3C(=O)C[C@@]21C`, -1.6% (inactive). Under `Oc1ccc(C=Cc2cc(O)cc(O)c2)cc1` stands -2.54% (inactive). Under `CC1=CC(=O)C2=C(C)C[C@@H]3OC(=O)[C@@H](C)[C@H]3C=C12` stands -2.56% (inactive); under `CC1(C)C[C@H]2C3=CCC4[C@@]5(C)CC[C@H](O)[C@](C)(CO)C5CC[C@@]4(C)[C@]3(C)C[C@H]3O[C@@H]1[C@H](O)[C@]32CO` (stereo not given in full), 3.86% (inactive). On to `CCOC(=O)c1cc(=O)[nH]c2ccccc12`, for which the “activity change, negative = inhibition” value was -0.701% (inactive). In the case of `O=C(/C=C/c1ccccc1)NCCc1cnc[nH]1`, the “activity change, negative = inhibition” value was 12.5% (inactive). Under `C=C(CC[C@]12OC(C(=O)O)C(O)(C(=O)O)C(C(=O)O)(O1)C(OC(=O)/C=C/[C@@H](C)C[C@@H](C)CC)C2O)[C@@H](OC(C)=O)[C@H](C)Cc1ccccc1` (stereo not given in full) stands 4.78% (inactive); under `CCCCCC/C=C/C=O`, -0.0088% [at 115 µM] (inactive); under `COC(=O)C(O)C(O)(CCC(C)C)C(=O)OC1C(OC)=CC23CCCN2CCc2cc4c(cc2C13)OCO4` (stereo not given), -89.4% (inactive). As to `C=C(CC[C@@H](O)C(C)(C)O)[C@H]1CC[C@]2(C)[C@@H]1CCC1[C@@]3(C)CC[C@H](O)C(C)(C)C3CC[C@]12C` (stereo not given in full), the “activity change, negative = inhibition” value is 2.52% (inactive).

For `CC1(C)C[C@H](O)[C@]2(CO)[C@H](O)C[C@]3(C)C(=CCC4[C@@]5(C)CC[C@H](O)C(C)(C)C5CC[C@]43C)[C@@H]2C1` (stereo not given in full), the “activity change, negative = inhibition” value is -1.14% (inactive). Under `Nc1nc(Cl)nc2c1ncn2[C@@H]1O[C@H](CO)[C@@H](O)[C@H]1F` stands -6.39% (inactive); under `C=CC(=O)c1ccc(CCCCCC)cc1`, -3.88% (inactive). As for `CC(CCC(=O)O)C1CCC2C3CC(O)C4CC(O)CC[C@]4(C)C3CCC12C` (stereo not given in full), the figure is 7.43% (inactive). As for `C=C(C)[C@@H]1CCC2=CCC[C@@H](C)[C@]2(C)C1`, the figure is -3.69% [at 115 µM] (inactive). Turning to `O=C1c2ccccc2C(=O)c2c(O)c(O)cc(O)c21`, the “activity change, negative = inhibition” value was -1.72% [at 115 µM] (inactive). As for `COC(=O)c1nccc2c1[nH]c1ccccc12`, the figure is 0.41% (inactive); as for `CC(C)CC(=O)[C@@H](O)Cc1ccc(O)cc1`, -1.63% (inactive). As for `CC(C)c1noc(N2CCC(COc3ccc(-c4ccc(S(C)(=O)=O)cc4)nc3)CC2)n1`, the figure is -19.6% (inactive); as for `C=C(C)C(COc1c2occc2cc2ccc(=O)oc12)OC(C)(C)C(O)COc1c2occc2cc2ccc(=O)oc12` (stereo not given), 8.42% (inactive). Under `CC(C)=CCCC(C)CCO` (stereo not given) stands 2.39% (inactive). For `Nc1nc(Cl)nc2c1ncn2[C@@H]1O[C@H](CO)C(O)[C@H]1O` (stereo not given in full), the “activity change, negative = inhibition” value is -57.4% (inactive). On to `CO[C@H]1[C@@H]2C=CO[C@@H](O[C@H]3O[C@@H](CO)[C@H](O)[C@@H](O)[C@@H]3O)[C@@H]2[C@@]2(CO)O[C@@H]12`, for which the “activity change, negative = inhibition” value was 0.111% (inactive).

Consider `COc1c(O)ccc2c1-c1c3c(cc4c1C(C2)N(C)CC4)OCO3` (stereo not given), for which the “activity change, negative = inhibition” value is -6.37% (inactive). Take `O=C1CCc2ccccc2O1`: the “activity change, negative = inhibition” value is 12.1% (inactive). Under `OCCc1c[nH]c2ccccc12` stands -0.555% (inactive). Under `CC1=CC23C(=O)C(C=C(CO)[C@@H](O)[C@]2(O)[C@H]1O)[C@H]1[C@@H](C[C@H]3C)C1(C)C` (stereo not given in full) stands 6.4% (inactive); under `COC(=O)c1ccc(=O)c2nc3/c(=C/O)c(O)cc(=O)c3[nH]c12`, 9.32% (inactive); under `CCCCCCC(=O)OCC`, -1.13% [at 115 µM] (inactive).

Consider `O=C(O)C1=CO[C@@H](O[C@@H]2O[C@H](CO)[C@H](O)[C@H](O)[C@H]2O)[C@@H]2C(CO)=CC[C@H]12`, for which the “activity change, negative = inhibition” value was -11.6% (inactive). Under `Cc1[nH]c(C=C2C(=O)Nc3ccc(S(=O)(=O)N(C)c4cccc(Cl)c4)cc32)c(C)c1C(=O)N1CCN(C)CC1` stands -22.4% (inactive); under `C[C@H]1CCC2[C@](C)(CO)[C@@H](O)CC[C@]2(C)[C@@]12CCC(CO)(CCO)O2` (stereo not given in full), 4.97% (inactive). Under `O=C(O)CC(=O)Nc1ccccc1C(=O)O` stands 3.97% (inactive). Under `Cn1cc(C=C2C(=O)Nc3cccnc32)c2ccccc21` stands -5.87% (inactive).
